Screens as filed in PubChem BioAssay.
Tg IFNy HTS – inhibitors of Toxoplasma gondii growth with IFN-gamma. Toxoplasma gondii growth in IFN-gamma-treated host cells; stronger effect = lower value. activity change, negative = inhibition, % (concentration not given with the values). 3.8% of 69,000 active. AID 1259416; in the data active means activity change below about -70%, passing the limit was not always enough;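 further: host cells are HeLa cells infected with Toxoplasma gondii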
* = called active by the depositor; ! = not confirmed by another sample. Shown is part of a subset that was picked to be rich in hits.

SMILES | Tg IFNy HTS
CC(C)CN1C[C@@H]2CN(S(C)(=O)=O)c3ccccc3[C@H]2C1 | -2
O=C(O)CN1C2COCC1CC(Oc1cccnc1)C2 (stereo not given) | 2
Cc1ccc(NC(=O)c2cc3cccnc3n(Cc3ccccc3)c2=O)cc1C | 296
CC(=O)NC1CCSC1=O (stereo not given) | -78*!
CC(C)N1CCOCC2(CN(C(=O)c3ccnnc3)CCO2)C1 (stereo not given) | 1
CCCc1nc(-c2ccccn2)nc(OC(=O)N(C)C)c1Cc1c(F)cccc1Cl | -98*
O=C(Nc1cccc(C(F)(F)F)c1)c1cc2cccnc2n(Cc2ccc(F)cc2)c1=O | 44
Cc1cccc(CN2CC[C@@H]3OCCN(S(=O)(=O)C4CC4)[C@@H]3C2)n1 | -4
O=C(NCc1cccs1)c1cc2cccnc2n(Cc2ccccc2F)c1=O | 11
CN1CCc2cc(O)cc3c2[C@H]1Cc1ccc(O)c(O)c1-3 | -6
C[C@@H]1O[C@@H](O[C@H]2CC[C@]3(C=O)C4CC[C@]5(C)[C@@H](C6=CC(=O)OC6)CC[C@]5(O)C4CC[C@]3(O)C2)[C@H](O)[C@H](O)[C@H]1O (stereo not given in full) | -65
c1cn(CCc2cnc[nH]2)c(-c2ccc3occc3c2)n1 | -44
C[C@@H]1C[C@@H]([C@H](O)CC2CC(=O)NC(=O)C2)C(=O)[C@@H](C)C1 | -79*
Cc1ccc(-c2cc(CN3CCC4(C3)CN(C)C(=O)O4)on2)cc1 (stereo not given) | 17
CO[C@@H]1CCN(C(=O)c2cccc(C)n2)[C@H]2CN(CC3CC3)C[C@@H]12 | -5
Cc1cnc(N2CCN3C[C@H](Oc4cncnc4)C[C@@H]3C2)nc1 | 10
O=C(Nc1cccc(F)c1)C1C2CCC1CNC2 (stereo not given) | 24
CCO[C@@H]1CC[C@@H]2[C@H]1OCCN2Cc1cc(C)on1 | -12
C=CCO[C@@H]1C[C@@H]2CN(C(=O)Cc3ccccn3)CCN2C1 | 92
COC(=O)CN1CN(c2ccccc2)C2(CCN(Cc3ccc4ccccc4c3)CC2)C1=O | -8
c1cnc(N2CCN(CC3CC3)c3ncccc3C2)nc1 | 2
Cc1ccccc1NC(=O)c1cc2cccnc2n(Cc2ccccc2)c1=O | 42
CSCCC(NC(=O)C(Cc1ccccc1)NC(=O)CNC(=O)CNC(=O)C(N)Cc1ccc(O)cc1)C(=O)O (stereo not given) | 18
C=CCOC(=O)N1CCOC2(CNCCOC2)C1 (stereo not given) | 10
O=C(Nc1ccc(F)cc1F)c1c(O)c2cccnc2n(Cc2ccccc2)c1=O | -22
SMILES | Tg IFNy HTS
CC(=O)OC[C@]12CCC(C)=C[C@H]1O[C@@H]1[C@H](O)[C@@H](OC(C)=O)[C@@]2(C)[C@@]12CO2 | -81*
COCCN1C[C@H]2[C@H](OC)CCN(C(=O)COc3ccccc3)[C@H]2C1 | -1
O=C(NCCc1ccccc1)c1cc2cccnc2n(Cc2ccc(F)cc2)c1=O | 121
CC(=O)N1C[C@H]2CCCC(N3CCN(c4ncccn4)CC3)[C@@H]2C1 (stereo not given in full) | 2
N#Cc1ccccc1NC(=O)c1cc2cccnc2n(Cc2ccc(F)cc2)c1=O | 23
C=CCOC1C2CCC1N(Cc1cccc(C)n1)CCO2 (stereo not given) | -71*
COc1cccc2c1C(=O)c1c(O)c3c(c(O)c1C2=O)C[C@@](O)(C(=O)CO)C[C@@H]3O[C@H]1C[C@H](N2CCO[C@H](OC)C2)[C@H](O)[C@H](C)O1 | -81*
O=C(COc1cccnc1)NC1CCN(CC2(c3ccc(Cl)cc3)CCC2)CC1 | -19
CC(Cc1ccccc1F)NCc1ccc(C(=O)N2CCCC2)cc1 (stereo not given) | -18
O=C(NC1CCCCCC1)c1cc2cccnc2n(Cc2ccc(Cl)cc2)c1=O | -9
CN(C)C(=O)CN1CC[C@H]2[C@@H]1CCN2c1ncc(F)cn1 | -1
Clc1ccc(COC(Cn2ccnc2)c2ccc(Cl)cc2Cl)c(Cl)c1 (stereo not given) | -85*!
COCCN1CCN(S(=O)(=O)C2CC2)Cc2cccnc21 | -8
O=C(CCc1cccnc1)N1C[C@@H](c2ccccc2)[C@@H]2[C@H]1C1CCN2CC1 | 0
C/C(=C\c1csc(C)n1)[C@@H]1C[C@@H]2O[C@@H]2CCC[C@H](C)[C@H](O)[C@@H](C)C(=O)C(C)(C)[C@@H](O)CC(=O)O1 | -68
C/C1=C/C[C@@H](/C(C)=C/c2csc(C)n2)OC(=O)C[C@H](O)C(C)(C)C(=O)[C@H](C)[C@@H](O)[C@@H](C)CCC1 | -60
CCCN1C(=O)C(C(=O)/C=C/c2ccc(C)cc2)C2c3ccccc3OC13CCCCC23 (stereo not given) | 4
COc1ccc(C2=NCC(=O)N(Cc3nc(-c4ccccc4)oc3C)c3sccc32)cc1 | -95*
COc1ccc(NC(=O)c2cc3cccnc3n(Cc3ccc(Cl)cc3)c2=O)cc1OC | 58
COc1cc2c3cc1Oc1cc(ccc1O)C[C@@H]1c4c(cc(OC)c(O)c4Oc4ccc(cc4)C[C@H]3N(C)CC2)CCN1C | -94*
C[C@@H]1O[C@@H](O[C@H]2C[C@@H](O)[C@]3(CO)[C@H]4[C@H](O)C[C@]5(C)[C@@H](C6COC(=O)C6)CC[C@]5(O)[C@@H]4CC[C@]3(O)C2)[C@H](O)[C@H](O)[C@H]1O (stereo not given in full) | -99*
Cc1ccc(CN2CCOC3C(COc4ncccn4)CCC32)o1 (stereo not given) | 7
COc1ccccc1CCC(=O)N1C2CCC1c1cn(C)nc1C2 (stereo not given) | 3
